{
  "source": "the supplement of paper PMC7261846",
  "system": "Candida albicans SNY425 biofilm",
  "assay": "biofilm OD600 with compound plus antifungal (OD600 (absorbance)); higher = more biofilm remaining",
  "key": {"[1]": {"settings": "assay detail: disruption of 24-h mature biofilm (compound + antifungal for a second 24 h)"}, "[2]": {"settings": "assay detail: sustained inhibition (compound + antifungal during 90-min adherence and 24-h growth)"}},
  "note": "Counter-ions that a name gives are not always drawn. ± gives the uncertainty stated by the source.",
  "data": [
    {"smiles": "CCOC(=O)c1ccc(OC(=O)CCCCCNC(=N)N)cc1", "note": "[Gabexate mesylate] + C[C@@H]1[C@H](O)[C@@H](C)/C=C/C=C/C=C/C=C/C=C/C=C/C=C/[C@H](O[C@@H]2O[C@H](C)[C@@H](O)[C@H](N)[C@@H]2O)C[C@@H]2O[C@](O)(C[C@@H](O)C[C@@H](O)[C@H](O)CC[C@@H](O)C[C@@H](O)CC(=O)O[C@H]1C)C[C@H](O)[C@H]2C(=O)O [amphotericin B] (first compound 12.5 µM)", "values": [
      {"measurement": "biofilm OD600", "setting": "[1]", "value": "0.281 ± 0.012"},
      {"measurement": "biofilm OD600", "setting": "[2]", "value": "0.201 ± 0.0075"}
    ]},
    {"smiles": "NCCCC[C@H](N[C@@H](CCc1ccccc1)C(=O)O)C(=O)N1CCC[C@H]1C(=O)O", "note": "[Lisinopril] + OC(Cn1cncn1)(Cn1cncn1)c1ccc(F)cc1F [fluconazole] (first compound 12.5 µM)", "values": [
      {"measurement": "biofilm OD600", "setting": "[1]", "value": "0.26 ± 0.0069"},
      {"measurement": "biofilm OD600", "setting": "[2]", "value": "0.118 ± 0.015"}
    ]},
    {"smiles": "COC(=O)N[C@H](C(=O)N[C@@H](Cc1ccccc1)[C@@H](O)CN(Cc1ccc(-c2ccccn2)cc1)NC(=O)[C@@H](NC(=O)OC)C(C)(C)C)C(C)(C)C", "note": "[atazanavir] + OC(Cn1cncn1)(Cn1cncn1)c1ccc(F)cc1F [fluconazole] (first compound 12.5 µM)", "values": [
      {"measurement": "biofilm OD600", "setting": "[1]", "value": "0.267 ± 0.012"},
      {"measurement": "biofilm OD600", "setting": "[2]", "value": "0.173 ± 0.0039"}
    ]},
    {"smiles": "COC(=O)C[C@H](NC(=O)[C@H](C)NC(=O)[C@@H](NC(=O)OCc1ccccc1)C(C)C)C(=O)CF", "note": "+ C[C@@H]1[C@H](O)[C@@H](C)/C=C/C=C/C=C/C=C/C=C/C=C/C=C/[C@H](O[C@@H]2O[C@H](C)[C@@H](O)[C@H](N)[C@@H]2O)C[C@@H]2O[C@](O)(C[C@@H](O)C[C@@H](O)[C@H](O)CC[C@@H](O)C[C@@H](O)CC(=O)O[C@H]1C)C[C@H](O)[C@H]2C(=O)O [amphotericin B] (first compound 12.5 µM)", "values": [
      {"measurement": "biofilm OD600", "setting": "[1]", "value": "0.296 ± 0.013"},
      {"measurement": "biofilm OD600", "setting": "[2]", "value": "0.184 ± 0.011"}
    ]}
  ]
}
